DT40 TDP1 no CPT: qHTS for Inhibitors of human tyrosyl-DNA phosphodiesterase 1 (TDP1): qHTS in cells in absence of CPT | DT40 Tdp1-/- hTDP1 cells, no CPT, ATP luminescence, 48 h | Potency, µM (titrated, usually from 46.2 µM), for the others: top-dose activity change, negative = growth inhibition, most hits filed as inhibitors | 420,000 compounds, 15% hits; further: potency means the concentration at half of the fitted maximal effect; on the % scale 0 is the no-effect control and ±100 the full control effect; nearly all actives have a fitted effect of over 55% in size
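DT40 Tdp1-/-;hTDP1 cells, no CPT (DMSO vehicle only), 400 cells/well; compounds pin-transferred; ≥48 hr, 37 °C; CellTiter-Glo 30 min RT dark, luminescence read.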
SW480 rerep: induces DNA re-replication in SW480 colon adenocarcinoma cells; SW480 DNA re-replication, Hoechst DNA content imaging, 48 h; Potency, µM (titrated, usually from 46.1 µM), for the others: at the top dose re-replication activation, hits mostly activators; 340,000 compounds, 1.8% hits; further: potency means the concentration at half of the fitted maximal effect; % of control where 0% means no effect; nearly all actives have a fitted effect of over 55% in size
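Image-based DNA-content assay: after two days of treatment, nuclei were labelled with the DNA dye Hoechst and imaged, and hits were compounds raising the count of nuclei showing high fluorescence intensity.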
MCF10A rerep: DNA re-replication induction in MCF 10a cells; MCF 10A DNA re-replication, Hoechst nuclear intensity, 48 h; Potency, µM (top dose mostly 46.1 µM), without a hit: top-dose activity, positive = re-replication, actives largely listed as activators; 350,000 compounds, 2.9% hits; AID 624296; further: potency means the concentration at half of the fitted maximal effect; % of control where 0% means no effect; nearly all actives have a fitted effect of over 50% in size
IL-1B inflam inh: inflammasome signaling inhibition, IL-1 beta readout; THP-1 LPS/ATP IL-1B secretion, AlphaLISA, 16 h; active compounds read low; activity change, % at 57.5 µM; AID 743279; 360,000 compounds, 4.7% hits; in the data active means activity change below about -50%; inconclusive means mostly about -30% to -49%; further: on the % scale 0 is the no-effect control and ±100 the full control effect
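Secreted IL-1B measured by AlphaLISA bead assay after 16 h compound exposure of THP-1 cells; compounds (final up to 57.5 uM) added 1 h before LPS (250 ng/mL) and ATP (1.25 mM) stimulation; lower signal means less secretion.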
BCR signal inh: blocks chronic active B-cell receptor signaling; Potency, µM (titrated, usually from 46.1 µM), without a hit: at the top dose activity change, negative = inhibition, most hits filed as inhibitors; ABC-DLBCL IkBa-CBG/CBR reporter, luminescence ratio, 4 h; 340,000 compounds, 0.05% hits; AID 493014; active means well fitted inhibition curve with a large enough effect in the signal ratio, with a control signal flat, not every such curve was filed as active; inconclusive means small, poorly fitted or top-dose-only effect, or effect the other way, or a change in a side signal; the % refers to the signal ratio;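 further: potency means the concentration at half of the fitted maximal effect; plate controls were basal doxycycline-induced cells for no effect and cells given 10 µM MG132 for full effect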
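TMD8 human ABC-DLBCL cells with doxycycline-inducible IκBα–green luciferase fusion and unfused red luciferase, in 0.5% FBS medium; compounds up to 46 uM, 4 h at 37C. Green/red luminescence ratio, filter-overlap corrected, fitted to concentration-response curves.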
TDP1 cell CPT: growth inhibition of DT40 Tdp1-/-;hTDP1 cells with camptothecin (screen for TDP1 inhibitors); chicken DT40 Tdp1-/-;hTDP1 cells + 20 nM CPT, ATP luminescence, 48 h; 420,000 compounds, 12% hits; Potency, µM (top dose mostly 46.2 µM), inactives show at the top dose activity change, negative = growth inhibition, hits mostly inhibitors; further: potency means the concentration at half of the fitted maximal effect; on the % scale 0 is the no-effect control and ±100 the full control effect; nearly all actives have a fitted effect of over 55% in size
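Cell growth measured by CellTiter-Glo luminescence after a minimum 48 h, 37 C compound exposure with 20 nM CPT in Tdp1-knockout DT40 cells stably expressing hTDP1, seeded 400/well; qHTS titration format.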
Active calls of the source: *; u = inconclusive; x = no result shown; [ ] = another dose, or the depositor's remark. Compounds with a hit are over-represented: about 19% of the library has one in this group of screens. Unless noted, the call rests on the fitted dose curve; in most records, active means well fitted curve in the direction sought with a large enough effect; inconclusive means small, poorly fitted or top-dose-only effect, or another doubt; inactive means no such curve, though single readings can be large; an effect the other way counts as inactive or inconclusive.

SMILES | DT40 TDP1 no CPT | SW480 rerep | MCF10A rerep | IL-1B inflam inh | BCR signal inh | TDP1 cell CPT
CCn1cc(C(=O)O)c(=O)c2cc(F)c(N3CCN(C(=S)NC(=O)c4ccccc4Br)CC3)cc21 | 21µM* | 0% | 0% | 16 | 0% | u
O=C1/C(=C/c2cccnc2)SC(=S)N1C1CCS(=O)(=O)C1 (configuration not stated) | 9.2µM* | u | 15µM* | -93* | u | 10µM*
COc1cc(NC(=O)c2ccc(C(C)(C)C)cc2)c(OC)cc1NC(=O)CN1CCCCC1 | 21µM* | 26% | u | -23 | 13% | u
Fc1ccccc1C(c1nnnn1C1CCCC1)N1CCN(Cc2ccccc2)CC1 (configuration not stated) | 12µM* | -1% | -5% | u | 5% | 21µM*
COc1cccc(-c2csc(N3CCN(C(=S)Nc4ccccc4OC)CC3)n2)c1 | u | -3% | 8.2µM* | -15 | 4% | u
O=C(NCc1ccccc1)c1ccc(CSc2nc3cccnc3n2Cc2cccc(F)c2)cc1 | 10µM* | x | x | x | x | 13µM*
O=C(Cc1ccccc1F)Nc1cc(S(=O)(=O)N2CCCCC2)ccc1N1CCOCC1 | 16µM* | x | x | 3 | x | 21µM*
Cc1nc2nc(NCc3cccc(Cl)c3)[nH]n2c(=O)c1Cc1ccccc1 | u | x | x | x | x | -12%
COc1ccc(C2=NCCc3cc(OC)c(OC)cc32)cc1 | 21µM* | -72% | -56% | -2 | -3% | u
Cc1ccc(NC(=O)C2CCCN(S(=O)(=O)c3c(C)noc3C)C2)c(Br)c1 (configuration not stated) | u | 1% | -2% | -6 | 0% | 21µM*
CC(C)Oc1ccc(C(=O)N2CCC(c3nc4ccccc4s3)CC2)cc1 | u | x | x | x | x | -30%
Nc1c(Cl)cc(C=O)cc1Cl | 6% | x | x | x | x | 15%
COc1ccccc1N1CCN(C(CNC(=O)c2ccco2)c2cccnc2)CC1 (configuration not stated) | u | -1% | 5% | 12 | 12% | u
C=CCOc1ccc(CN(C)CC(O)COc2cccc3ccccc23)cc1 (configuration not stated) | u | u | 14% | -59* | -10% | u
C=CCSC(=C(C#N)C#N)c1cc2c([nH]1)CCCC2 | 12µM* | u | u | -115* | -4% | 10µM*
COc1ccc(N2CCN(S(=O)(=O)CCNC(=O)c3ccc(C(F)(F)F)cc3)CC2)cc1 | -25% | x | x | x | x | -20%
Cc1ccc([N+](=O)[O-])cc1N=C(c1cccc([N+](=O)[O-])c1)N1CCOCC1 | u | u | -12% | -2 | -8% | -29%
O=C(OCC(=O)N1CCOCC1)c1cc(F)c(F)cc1Cl | 4% | -2% | -20% | 35 | 3% | 3%
O=C(NC1CCCCC1)c1cc(C2CC2)nn1-c1ccccc1 | 16µM* | -30% | 28% | -21 | u | 16µM*
Cc1ccc(Cn2c(=N)c(C(=O)NC3CCCCC3)cc3c(=O)n4ccccc4nc32)cc1 | 6.5µM* | 2.3µM* | 2.6µM* | 6 | 0% | 5.8µM*
C#CCOCC1CN(C)C(=O)O1 (configuration not stated) | 2% | x | x | -12 | x | -1%
O=S(=O)(c1ccccc1Br)N(CC(O)COCc1ccccc1)C1CC1 (configuration not stated) | -21% | -19% | 15% | -1 | 2% | u
CCOc1ccccc1C(=O)N1CCC(c2nc3ccccc3o2)CC1 | 21µM* | x | x | x | x | u
OC(c1cccc(Cl)c1)c1ncc(-c2cccc(C(F)(F)F)c2)[nH]1 (configuration not stated) | 23µM* | x | x | -16 | x | u
O=S(=O)(c1ccc(Cl)cc1)N1CCC2(CC1)CO2 | -32% | 2% | 1% | -57* | -8% | u
SMILES | DT40 TDP1 no CPT | SW480 rerep | MCF10A rerep | IL-1B inflam inh | BCR signal inh | TDP1 cell CPT
Cc1cc(C(=O)NCc2ccco2)c2ccccc2n1 | -9% | -5% | 3% | 1 | u | 6%
COc1cc(-c2cc(C)c3c(OC)ccc(OC)c3n2)cc2c1OCCN(C(=O)CCn1ccc(C)n1)C2 | u | x | x | x | x | 13%[9.04 µM]
Oc1ccc(Cl)cc1CNCc1ccc(F)c(F)c1 | -23% | u | 12% | u | u | u
CCc1ccc(NC(=O)CSc2nc3n[nH]c(C)c3c(=N)n2-c2ccc(C)cc2)cc1 | 3.7µM* | x | x | x | 0% | 6.5µM*
COc1ccc(OC)c(NC(=O)CC2C(=O)NCCN2C(=O)C(F)(F)F)c1 (configuration not stated) | -6% | x | x | x | -4% | -8%
Cc1ccc(S(=O)(=O)c2ccsc2NC(=O)c2ccccc2)cc1 | u | 1% | 9% | 11 | x | -26%
CCN(CC)CCOc1ccc2c(c1)C(=NO)c1cc(OCCN(CC)CC)ccc1-2 | 18µM* | -9% | -2% | -105* | u | 18µM*
CSCCC(c1nnnn1C1CCCCC1)N1CCN(C/C=C/c2ccccc2)CC1 (configuration not stated) | 21µM* | x | x | -29 | x | u
CCOc1ccc(OCCn2c(=S)[nH]c3ccccc32)cc1 | -26% | -6% | 8% | -16 | u | -7%
FC(F)(F)c1ccccc1NC(=S)Nn1cnnc1 | -3% | -1% | 2% | -4 | 3% | u
COc1ccccc1C1CC(c2ccc(Cl)cc2)Nc2ncnn21 (configuration not stated) | 21µM* | 8% | 6% | -19 | -2% | 15µM*
CC1CN(N=Cc2ccc([N+](=O)[O-])o2)C(=N)O1 (configuration not stated) | 18µM* | u | u | 20 | x | 21µM*
COc1ccc(C(c2c(O)cc(C)n(Cc3ccco3)c2=O)N2CCCCC2)cc1OC (configuration not stated) | -1% | x | x | x | x | -11%
